Our source for the growth values is PubChem BioAssay (NCI).

Some test systems named below: NCI-H23 lung; NCI-H226 lung; NCI-H322M lung; HOP-62 NSCLC; NCI-H460 lung; HOP-92 NSCLC; NCI-H522 lung; A549/ATCC NSCLC; 786-0 renal; COLO 205 colon; DU-145 prostate; K-562 leukemia; MALME-3M melanoma; MDA-MB-231 breast; RXF 393 renal; SF-268 CNS; SF-295 CNS; SF-539 CNS; UACC-257 melanoma; M14 melanoma.
Holding throughout (experiment): NCI-60 one-dose screen, 48 h (100 = growth as untreated, 0 = no growth, -100 = all killed)
Conditions in all cases: 10 µM unless noted

About 83,000 compounds went through this panel and 20% of them were active in at least one assay; those are over-represented in the sample as a whole.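 Negative percent growth values reflect cell death: -40 means 40% of the cells present at the start died, and -100 means all died.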 A number with no mark means an inactive call. Calls of active or inactive are those of the source. How the source made its calls: active means growth percent below 10; inactive means the rest.

For the compound `COc1ccc(C/C(C)=C(\c2ccc(Cl)cc2)c2ccc(OCCN3CCCC3)cc2)cc1`, the growth was 85% in the experiment on NCI-H23 lung; 98.1% in the experiment with NCI-H226 lung; 91.6% with NCI-H322M lung; 94.6% with HOP-62 NSCLC; 81.9% in the experiment with NCI-H460 lung; 70.5% with HOP-92 NSCLC. In addition, the growth is 90% in the experiment on NCI-H522 lung; 79% in the experiment on A549/ATCC NSCLC; 83.7% with 786-0 renal; 47.8% in the experiment on COLO 205 colon; 98.5% in the experiment with DU-145 prostate; 13% in the experiment with K-562 leukemia. Also, the growth was 93.5% in the experiment with MALME-3M melanoma; 85.7% with MDA-MB-231 breast; 64.1% with RXF 393 renal; 86.5% with SF-268 CNS; 99.2% in the experiment on SF-295 CNS; 88% with SF-539 CNS. For the same compound, the growth in the experiment on UACC-257 melanoma was 93.5%; in the experiment on M14 melanoma, 62.9%.

As for `Cc1ccc(S(=O)(=O)OC[C@]23CCC(C)(C)C[C@H]2C2=CC[C@@H]4[C@@]5(C)CCCNC(C)(C)[C@@H]5CC[C@@]4(C)[C@]2(C)CC3)cc1`, the growth in the experiment on NCI-H23 lung is 73.7%; in the experiment on NCI-H226 lung, 81.8%; in the experiment with NCI-H322M lung, 79.7%; in the experiment with HOP-62 NSCLC, 78.1%; with NCI-H460 lung, -60.2% (active); with HOP-92 NSCLC, 41.8%. Moreover, the growth is 62% in the experiment on NCI-H522 lung; 34.6% in the experiment with A549/ATCC NSCLC; 34.7% in the experiment on 786-0 renal; -66.5% (active) in the experiment with COLO 205 colon; 37.9% with DU-145 prostate; -20% (active) in the experiment with K-562 leukemia. In addition, the growth was 95.8% with MALME-3M melanoma; 45.6% in the experiment on MDA-MB-231 breast; 67.9% in the experiment on RXF 393 renal; 69.6% in the experiment with SF-268 CNS; 104% in the experiment with SF-295 CNS; 74.8% in the experiment with SF-539 CNS. Also, the growth with UACC-257 melanoma was 97.4%; with M14 melanoma, 80.7%.

Regarding `CNCCCNc1nc2ccccc2c2c(=O)c3cc(Cl)ccc3sc12`, the growth is 70.1% in the experiment with NCI-H23 lung; 101% in the experiment on NCI-H226 lung; 70.4% with NCI-H322M lung; 60.5% in the experiment with HOP-62 NSCLC; -70.5% (active) in the experiment on NCI-H460 lung; 9.37% (active) in the experiment on HOP-92 NSCLC. Moreover, the growth in the experiment with NCI-H522 lung is 17.6%; with A549/ATCC NSCLC it was 17.8%; in the experiment with 786-0 renal, 52.7%; with COLO 205 colon, -84.4% (active); in the experiment on DU-145 prostate, -8.94% (active); in the experiment on K-562 leukemia, -70.1% (active). Also, the growth with MALME-3M melanoma was 17.6%; in the experiment with MDA-MB-231 breast, -58.8% (active); with RXF 393 renal it was 61.1%; in the experiment on SF-268 CNS it was 53.8%; in the experiment with SF-295 CNS, 62.6%; in the experiment on SF-539 CNS it was 70.8%. Besides, the growth with UACC-257 melanoma was 92.8%; with M14 melanoma it was -57.2% (active).

For `c1ccc(Cn2cc3c(c2-c2ccccc2)CCc2cnoc2-3)cc1`, the growth with NCI-H23 lung is 78.8%; in the experiment with NCI-H226 lung it was 83.6%; with NCI-H322M lung, 95.6%; in the experiment with HOP-62 NSCLC it was 75.1%; with NCI-H460 lung it was 53.7%; in the experiment with HOP-92 NSCLC, 65.8%. The growth in the experiment with NCI-H522 lung was 56.6%; in the experiment on A549/ATCC NSCLC it was 59.6%; in the experiment with 786-0 renal, 80.2%; in the experiment on COLO 205 colon it was 80.5%; with DU-145 prostate, 88.3%; in the experiment on K-562 leukemia, 16.2%. Moreover, the growth was 45.8% in the experiment with MALME-3M melanoma; 87.2% in the experiment on MDA-MB-231 breast; 80.6% in the experiment with RXF 393 renal; 76.6% in the experiment on SF-268 CNS; 60.4% in the experiment on SF-295 CNS; 71.9% in the experiment with SF-539 CNS. For the same compound, the results for the growth with UACC-257 melanoma and in the experiment on M14 melanoma were 92.4% and 44.1%, respectively.

In the case of `O=c1c2ccccc2n(C[C@H]2CO2)c2ccccc12`, the growth with NCI-H23 lung is -58.2% (active); in the experiment on NCI-H226 lung, 51.4%; in the experiment with NCI-H322M lung, 20%; in the experiment on HOP-62 NSCLC, -12.8% (active); with NCI-H460 lung it was -40.5% (active); in the experiment with HOP-92 NSCLC, -3.5% (active). For the same compound, the growth in the experiment with NCI-H522 lung is -37.5% (active); in the experiment on A549/ATCC NSCLC, -37.2% (active); in the experiment on 786-0 renal, -14.1% (active); with COLO 205 colon it was 2.46% (active); with DU-145 prostate, 2.26% (active); with K-562 leukemia it was 8.2% (active). The growth is -74.3% (active) with MALME-3M melanoma; 5.95% (active) with MDA-MB-231 breast; -67.1% (active) with RXF 393 renal; -8.61% (active) with SF-268 CNS; 5.39% (active) with SF-295 CNS; -22.1% (active) in the experiment on SF-539 CNS. Moreover, the growth in the experiment with UACC-257 melanoma was -10.1% (active); with M14 melanoma, 6.45% (active).

Turning to `Cc1cc2oc(/C=C/c3ccccc3)cc(=O)c2c(C)c1Cl`, the growth in the experiment on NCI-H23 lung is 88.8%; in the experiment with NCI-H226 lung, 103%; in the experiment on NCI-H322M lung, 110%; in the experiment on HOP-62 NSCLC it was 103%; in the experiment on NCI-H460 lung, 105%; with HOP-92 NSCLC it was 97%. For the same compound, the growth in the experiment on NCI-H522 lung is 93.8%; with A549/ATCC NSCLC, 91.6%; in the experiment with 786-0 renal, 93.2%; with COLO 205 colon it was 104%; in the experiment on DU-145 prostate, 103%; in the experiment on K-562 leukemia, 118%. The growth in the experiment on MALME-3M melanoma is 94%; in the experiment with MDA-MB-231 breast it was 107%; in the experiment with RXF 393 renal, 98%; in the experiment on SF-268 CNS, 102%; with SF-295 CNS, 96.2%; in the experiment on SF-539 CNS, 98.9%. For the same compound, the figures for the growth with UACC-257 melanoma and in the experiment with M14 melanoma were 97% and 108%, respectively.

Consider `O=C(NCc1ccc(Cn2c(=O)sn(-c3ccccc3)c2=O)cc1)OCc1ccc2cccc(O)c2n1`, for which the growth was -67.4% (active) with NCI-H23 lung; 35.6% with NCI-H226 lung; 67.4% in the experiment with NCI-H322M lung; -58.2% (active) in the experiment on HOP-62 NSCLC; 27.2% with NCI-H460 lung; -65.3% (active) with HOP-92 NSCLC. Further, the growth in the experiment on NCI-H522 lung is -53.5% (active); with A549/ATCC NSCLC, -27.3% (active); with 786-0 renal, -87.7% (active); in the experiment with COLO 205 colon, -57.4% (active); in the experiment with DU-145 prostate, -91.7% (active); in the experiment on K-562 leukemia, -9.02% (active). The growth in the experiment on MALME-3M melanoma is -68.7% (active); with MDA-MB-231 breast it was -45.7% (active); in the experiment on RXF 393 renal it was -94.3% (active); in the experiment on SF-268 CNS it was -46.2% (active); with SF-295 CNS it was 50.2%; in the experiment on SF-539 CNS it was -91.7% (active). For the same compound, the results for the growth with UACC-257 melanoma and in the experiment with M14 melanoma were -25% (active) and -64.2% (active), respectively.

For `O=S(Nc1ccccc1)c1ccc(Cl)cc1` (stereo not given), the growth in the experiment on NCI-H23 lung is 105%; in the experiment on NCI-H226 lung, 99.9%; with NCI-H322M lung, 104%; in the experiment on HOP-62 NSCLC, 92%; in the experiment with NCI-H460 lung, 95.1%; in the experiment on HOP-92 NSCLC it was 103%. Further, the growth with NCI-H522 lung was 82.8%; in the experiment with A549/ATCC NSCLC, 78.9%; with 786-0 renal, 103%; in the experiment on COLO 205 colon, 102%; with DU-145 prostate it was 116%; in the experiment on K-562 leukemia, 94.6%. The growth in the experiment on MALME-3M melanoma was 108%; in the experiment on MDA-MB-231 breast it was 103%; in the experiment with RXF 393 renal, 99.2%; in the experiment on SF-268 CNS, 100%; in the experiment with SF-295 CNS, 107%; in the experiment with SF-539 CNS it was 102%. Besides, the growth with UACC-257 melanoma was 86.2%; with M14 melanoma it was 99.2%.
